From PubChem
CYP2C9 act = activators of human CYP2C9; activation factor at 5 µM; P11712; 96,000 compounds, 1.4% hits; recombinant CYP2C9, luciferin-H conversion, luminescence; active compounds read high; factor 1 = untreated enzyme, 0 = blocked;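 active = activation factor of 2 or more for CYP2C9 at a 5 µM dose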;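 also: 0 = sulfaphenazole-blocked wells and 1 = vehicle-only wells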
CYP2C19 act = cytochrome P450 2C19 (human) activation; activation factor at 5 µM; P33261; 96,000 tested, under 10 active; recombinant CYP2C19, luciferin-H EGE luminescence; active compounds read high; 0 = fully inhibited enzyme, 1 = untreated enzyme;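 active = activation factor of at least 2 at 5 µM in the primary screen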;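 also: 0 = wells with 2.5 mM tranylcypromine and 1 = vehicle-only wells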
Target sequence (P33261 whole entry, looked up): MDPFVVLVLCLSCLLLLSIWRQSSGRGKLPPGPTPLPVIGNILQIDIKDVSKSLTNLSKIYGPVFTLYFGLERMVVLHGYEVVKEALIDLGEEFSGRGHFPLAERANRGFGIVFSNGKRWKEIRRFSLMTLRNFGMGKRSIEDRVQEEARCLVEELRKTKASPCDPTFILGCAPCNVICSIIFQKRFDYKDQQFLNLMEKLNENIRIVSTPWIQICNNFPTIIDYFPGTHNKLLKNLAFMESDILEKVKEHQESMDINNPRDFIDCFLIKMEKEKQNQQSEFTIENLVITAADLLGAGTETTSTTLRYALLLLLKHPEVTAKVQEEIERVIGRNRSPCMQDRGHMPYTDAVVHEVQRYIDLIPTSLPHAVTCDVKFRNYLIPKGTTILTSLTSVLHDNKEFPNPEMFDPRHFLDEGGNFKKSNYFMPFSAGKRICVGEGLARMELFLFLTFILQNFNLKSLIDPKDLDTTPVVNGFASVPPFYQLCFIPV
CYP2C9 inh = inhibitors of human CYP2C9; CYP2C9 Supersomes, luciferin-H conversion, luminescence; inhibition, % at 5 µM; 96,000 compounds, 20% hits; AID 777;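 active = blocking of liver enzyme CYP2C9 beyond about 50% at 5 µM, limit read from the data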
Measles CPE = protection of cells from measles virus; 140,000 compounds, 1.5% hits; protection (pct of control), % at 4 µM; AID 841; Measles virus-infected cells, CPE protection, absorbance; in the data active = protection mostly above about 24%, no sharp cut-off; inactive = mostly below about 26%
CYP2C19 inh = inhibitors of human CYP2C19 | P33261 | CYP2C19 Supersomes, luciferin-H EGE luminescence, 30 min | inhibition, % at 5 µM | 96,000 compounds, 21% hits | AID 778;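 active = CYP2C19 inhibition above a set limit at 5 µM in the primary screen, cut at about 50% in these data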;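 also: plate controls were negative control wells for no effect and 2.5 mM tranylcypromine positive control for full effect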
Numbers without * were called inactive; / = no result given. An excerpt weighted towards active compounds, which were near 22% of everything screened.

SMILES | CYP2C9 act | CYP2C19 act | CYP2C9 inh | Measles CPE | CYP2C19 inh
CC(C)CNC(=S)NNC(=O)c1ccco1 | / | / | / | 3 | /
O=C1N2CCSC2=NC1(NS(=O)(=O)c1ccccc1)C(F)(F)F (configuration not stated) | 0.9 | 1 | 10 | 2 | 0
Nc1ncc(Br)cc1S(=O)(=O)NCCC(=O)N1CCN(c2ncccn2)CC1 | 0.6 | 0.4 | 41 | 5 | 60*
Cc1ccc(-c2cnc(-c3ccncc3)o2)cc1 | 0.4 | 0 | 64* | 6 | 98*
COc1ccc(Cl)cc1Nc1nc(C)cc(C)c1C(N)=O | / | / | / | 4 | /
COC(=O)c1ccc(Cl)c(NC(=O)CN(c2ccccc2)S(=O)(=O)c2ccc(OC)cc2)c1 | / | / | / | 10 | /
Cc1ccc2nc(-c3ccccc3)cc(C(=O)NCCCn3ccnc3)c2c1 | 0 | 0.2 | 98* | 2 | 81*
COc1ccc(CNC(=O)c2cc3c(=O)n4ccccc4nc3n(Cc3cccnc3)c2=N)cc1 | 1 | 1 | 5 | 5 | 4
N#CC1=C(SCC(=O)Nc2ccccc2)NC(=O)CC1c1ccc(O)cc1 (configuration not stated) | 0.7 | 0.3 | 34 | 6 | 71*
CCN(CCNC(=O)CN1CCN(Cc2ccc(Cl)cc2)C1=O)c1ccccc1 | 0.5 | 0.4 | 52* | 18 | 57*
CC(C)Oc1ccc2c(=O)c(-c3ccccc3)coc2c1 | / | / | / | 2 | /
CCCOc1ccccc1C1NC(=O)NC(C)=C1C(=O)OCCOC(C)C (configuration not stated) | 0.5 | 0.4 | 53* | 1 | 56*
CC(C)(C)C(=O)CC1(O)C(=O)N(Cc2ccc(Cl)cc2)c2ccccc21 (configuration not stated) | 0.6 | 0.5 | 42 | 4 | 46
CC1CN(C(=O)c2cccs2)CCN1C(=O)c1cccs1 (configuration not stated) | 0.1 | 0 | 89* | 16 | 96*
C=CCn1c(SCc2nc3ccccc3c(=O)[nH]2)nnc1-c1cc2cc(Cl)ccc2o1 | 0.3 | 0.6 | 68* | 2 | 45
CCN(CC(=O)Nc1ccc2c(c1)OC(F)(F)O2)Cc1nc2ccccc2c(=O)[nH]1 | 0.1 | 0.1 | 92* | 14 | 88*
CC(C)NC(=O)C1CCN(C(=O)C(C(=O)c2ccccc2)n2cc(Cl)ccc2=O)CC1 (configuration not stated) | 1 | 1 | 4 | 4 | 1
Cn1c(=O)c2c(nc(Oc3ccc4c(c3)OCO4)n2Cc2ccc(F)cc2)n(C)c1=O | 0.9 | 1.1 | 6 | 23 | -15
O=C(CN(c1ccc(Cl)cc1)S(=O)(=O)c1ccccc1)N/N=C/c1ccco1 | 0.2 | 0 | 82* | 26 | 98*
Cc1ccc(Nc2nnc(SCc3cc(=O)n4cc(C)ccc4n3)s2)cc1 | / | / | / | 8 | /
Cc1nc(SCC(=O)c2cc3ccccc3oc2=O)c(C#N)c(C)c1C(=O)Nc1ccccc1 | 0.5 | 0.7 | 51* | 4 | 30
Cc1noc(NS(=O)(=O)c2ccc(NC(=O)C34CC5CC(C3)CC(n3cnc(Br)n3)(C5)C4)cc2)c1C | / | / | / | 13 | /
Cn1c(=O)c2c(SCC(=O)NCc3ccco3)nc(CC(C)(C)C)nc2n(C)c1=O | 0.5 | 0.4 | 52* | 13 | 59*
Cc1c(C(=O)Nc2ccccc2)sc2nc[nH]c(=O)c12 | / | / | / | 13 | /
COC(=O)c1ccc(C)c(NC(=O)c2nn(C)c(=O)c3ccccc23)c1 | 0.5 | 0.9 | 45 | 7 | 12
SMILES | CYP2C9 act | CYP2C19 act | CYP2C9 inh | Measles CPE | CYP2C19 inh
CN(C)C(CNC(=O)CSc1nnc(-c2ccco2)o1)c1ccccc1 (configuration not stated) | / | / | / | 31 | /
N#Cc1cc2c(=O)n3ccccc3nc2n(CCCn2ccnc2)c1=N | 0.2 | 0.3 | 78* | 18 | 71*
O=C(Nc1nc2ccccc2[nH]1)C12CC3CC(CC(C3)C1)C2 | 1.2 | 1.2 | -18 | 12 | -23
Cn1cc(C(=O)Nc2ccc3c(c2)CCC3)cn1 | / | / | / | 1 | /
CCOC(=O)c1cc[n+](CC(=O)c2ccc(F)cc2)cc1 | / | / | / | 10 | /
COCCNCCCCOc1c(Cl)cc(C)cc1Br | 1.1 | 0.8 | -8 | 4 | 17
CCOc1ccc(-c2nc(CSCC(=O)NC3CCCc4ccccc43)c(C)o2)cc1 (configuration not stated) | 0.6 | 0.3 | 37 | 5 | 65*
O=C(COC(=O)CC1CCCC1)Nc1cc2c(cc1Cl)C(=O)c1ccccc1C2=O | 0.6 | 0.4 | 42 | 16 | 61*
COC(=O)Cc1[nH]nc2c1C(C1C=CCCC1)C(C#N)=C(N)O2 (configuration not stated) | 0.4 | 0.3 | 60* | 7 | 70*
Cc1ccc(N(C(=O)c2csnn2)C(C(=O)NC(C)(C)C)c2cccs2)cc1 (configuration not stated) | 0.9 | 0.2 | 6 | 10 | 77*
COCCN=C1Sc2nc3ccc(C)cc3cc2CN1Cc1ccco1 | 0.3 | 0.4 | 68* | 6 | 59*
Clc1ccccc1C1SCC2Nc3ccccc3CN21 (configuration not stated) | 0.5 | 0.1 | 53* | 4 | 87*
CC1CCCCC1NC(=O)c1ccc(S(=O)(=O)N2CCCC2)cc1 (configuration not stated) | 0.8 | 0.9 | 20 | 9 | 6
CC1(c2ccccc2)NC(=O)N(Cc2ccc([N+](=O)[O-])cc2)C1=O (configuration not stated) | / | / | / | 53* | /
NC(=O)C1CCN(C2CC(=O)N(c3ccc(F)c(Cl)c3)C2=O)CC1 (configuration not stated) | 0.9 | 1 | 8 | 6 | -3
COc1cccc(C(=O)Nc2cccc(SC)c2)c1 | 0.6 | 0.1 | 41 | 10 | 87*
CCN(CC)CCN1C(=O)c2ccccc2NC1c1ccc(C)cc1 (configuration not stated) | 1.3 | 1 | -27 | 8 | 0
CC(C)Oc1ccccc1C1Nc2ccccc2C(=O)N1c1ccc2c(c1)OCCO2 (configuration not stated) | 0 | 0.1 | 96* | 13 | 95*
Cc1nc2ccc(NC(=O)N3CCN(c4ccccn4)CC3)cc2s1 | 0.2 | 0.8 | 80* | 18 | 22
O=c1cc(CSc2nnc(COc3ccccc3)n2-c2ccccc2)c2ccccc2[nH]1 | / | / | / | 7 | /
COC(=O)/C(=C/Nc1cccc2ccccc12)[N+](=O)[O-] | 0.9 | 0.4 | 13 | 16 | 55*
COc1ccc(CCC(=O)NCCCNC(=O)CCc2ccc(OC)cc2)cc1 | / | / | / | 6 | /
COc1ccccc1NC(=O)CNS(=O)(=O)c1ccccc1 | 1.5 | 0 | -54 | 2 | 96*
CC(=NCc1cccc(Cl)c1)c1nc(-c2ccco2)oc1O | / | / | / | 7 | /
NC(=O)Cc1cn(-c2ncc(C(F)(F)F)cc2Cl)c2ccccc12 | 0.5 | 0.5 | 49 | 24 | 48
SMILES | CYP2C9 act | CYP2C19 act | CYP2C9 inh | Measles CPE | CYP2C19 inh
O=c1cc(-c2ccccc2)[nH]n1-c1nc2ccccc2[nH]1 | 0.4 | 0.9 | 56* | 1 | 5
CCOc1ccccc1N1CCN(Cc2ccc(Br)s2)CC1 | 0.5 | 0.5 | 52* | 2 | 45
CCn1nc(C(=O)N2CCN(Cc3ccc4c(c3)OCO4)CC2)c2ccccc2c1=O | 0.4 | 0.6 | 61* | 17 | 36
CCOc1ccc(-c2nc(CSc3nncs3)cs2)cc1OC | 0.9 | 0.5 | 7 | 9 | 53*
O=C(CCn1nnc(-c2cccs2)n1)N1CCc2ccccc2C1 | 0.8 | 0.7 | 22 | 2 | 26
CCN(CC)S(=O)(=O)c1cccc(C(=O)N2CCCCC2)c1 | 1.1 | 1 | -14 | 15 | -1
